From PubChem BioAssay
Values without a mark were called inactive. For some assays here: Measured potencies and affinities stand elsewhere. The source made the active and inactive calls. Unless noted, the rule behind the calls is not given here.

Tests used:
[1] = antimalarial activity against Dd2 strain (AID 2302;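 active = growth inhibition above 50% at the single 2 µM test dose, taken to imply half-maximal potency below 2 µM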;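 note: 0% = DMSO untreated growth and 100% = chloroquine plus artemisinin killed control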); conditions: P. falciparum Dd2 in RBCs, LDH growth readout, 72 h; at 2 µM; stronger effect = higher value
[2] = HepG2 cytotoxicity, primary screen, cytotoxicity control for P. falciparum antimalarial project, cell-based, ATP luminescence (AID 2303;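 active = inhibition above 50%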;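 note: 0% = DMSO wells and 100% = digitonin-killed cells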); conditions: HepG2 viability, 24-48 h, at 10 µM, stronger effect = higher value
[3] = target: L-lactate dehydrogenase (Plasmodium falciparum (isolate CDC / Honduras)) (UniProt Q27743); assay: PfLDH activity inhibition – cell lysate, 3D7 strain, counter-screen for P. falciparum growth inhibition project (AID 2304);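 note: 0% = vehicle and 100% = reference inhibitor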; conditions: P. falciparum 3D7 crude extract, LDH APAD/NBT absorbance; at 2 µM; stronger effect = higher value
[4] = inhibition of 3D7 malaria parasite growth – strain 3D7 (AID 2306);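 note: 0% = DMSO wells and 100% = chloroquine plus artemisinin control wells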; conditions: P. falciparum 3D7 erythrocytic growth, LDH absorbance, 72 h; at 2 µM; stronger effect = higher value
[5] = target: Calcium-dependent protein kinase 1 (Plasmodium falciparum (isolate 3D7)) (UniProt P62344); assay: PfCDPK1 kinase inhibitors, biochemical, TCAMS library (AID 1159585; cut-off not given, nearly all actives have IC50 up to about 0.98 µM;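 note: inhibitors leave more ATP so luminescence rises with inhibition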); conditions: recombinant PfCDPK1, Kinase-Glo ATP depletion luminescence
[6] = target: Plasmodium falciparum protein kinase 6 (PK6, PF3D7_1337100) (UniProt Q8IDW1); assay: PfPK6 kinase inhibitors, biochemical, TCAMS library (AID 1159586); conditions: recombinant PfPK6, Kinase-Glo ATP depletion luminescence
[7] = target: Protein kinase 7 (PK7), Plasmodium falciparum 3D7 (PF3D7_0213400) (UniProt Q7YTF7); assay: inhibition of Plasmodium PK7 catalytic activity – biochemical, TCAMS antimalarial set, Kinase-Glo luminescence (AID 1159587); conditions: recombinant PfPK7, Kinase-Glo ATP depletion luminescence
[8] = target: Calcium-dependent protein kinase 4 (Plasmodium falciparum (isolate 3D7)) (UniProt Q8IBS5); assay: PfCDPK4 kinase inhibitors, biochemical, TCAMS library (AID 1159588; cut-off not given, nearly all actives have IC50 up to about 0.91 µM); conditions: recombinant PfCDPK4, Kinase-Glo ATP depletion luminescence
Chain of Calcium-dependent protein kinase 4 (Plasmodium falciparum (isolate 3D7)) (Q8IBS5 whole entry, looked up): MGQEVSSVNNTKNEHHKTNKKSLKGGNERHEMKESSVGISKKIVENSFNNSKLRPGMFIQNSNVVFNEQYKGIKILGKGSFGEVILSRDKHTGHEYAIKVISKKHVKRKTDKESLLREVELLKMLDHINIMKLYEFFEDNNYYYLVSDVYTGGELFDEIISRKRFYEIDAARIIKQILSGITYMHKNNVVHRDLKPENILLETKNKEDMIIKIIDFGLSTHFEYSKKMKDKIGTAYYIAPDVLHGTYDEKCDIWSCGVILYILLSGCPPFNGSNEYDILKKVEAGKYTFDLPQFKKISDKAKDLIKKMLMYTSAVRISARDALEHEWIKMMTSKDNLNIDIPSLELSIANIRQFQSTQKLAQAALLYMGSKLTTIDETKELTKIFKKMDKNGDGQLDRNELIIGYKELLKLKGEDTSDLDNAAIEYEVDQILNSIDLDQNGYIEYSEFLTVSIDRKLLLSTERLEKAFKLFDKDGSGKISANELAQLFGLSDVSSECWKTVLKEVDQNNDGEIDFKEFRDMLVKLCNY

Chain of Calcium-dependent protein kinase 1 (Plasmodium falciparum (isolate 3D7)) (P62344 whole entry, looked up): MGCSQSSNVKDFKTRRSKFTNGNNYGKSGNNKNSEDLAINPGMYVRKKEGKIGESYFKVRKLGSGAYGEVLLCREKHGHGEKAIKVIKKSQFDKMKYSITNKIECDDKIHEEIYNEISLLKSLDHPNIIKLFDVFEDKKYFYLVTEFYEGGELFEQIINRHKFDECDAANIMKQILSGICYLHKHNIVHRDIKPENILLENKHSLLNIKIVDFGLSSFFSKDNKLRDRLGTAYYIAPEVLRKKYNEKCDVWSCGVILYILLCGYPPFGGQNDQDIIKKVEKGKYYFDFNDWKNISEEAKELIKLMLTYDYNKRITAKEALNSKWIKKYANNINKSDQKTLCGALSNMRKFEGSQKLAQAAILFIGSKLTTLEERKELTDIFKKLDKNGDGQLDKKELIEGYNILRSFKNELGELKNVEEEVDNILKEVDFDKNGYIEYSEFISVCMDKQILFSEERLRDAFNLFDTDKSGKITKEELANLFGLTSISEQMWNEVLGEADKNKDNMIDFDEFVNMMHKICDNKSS
Chain of Plasmodium falciparum protein kinase 6 (PK6, PF3D7_1337100) (Q8IDW1 1-305): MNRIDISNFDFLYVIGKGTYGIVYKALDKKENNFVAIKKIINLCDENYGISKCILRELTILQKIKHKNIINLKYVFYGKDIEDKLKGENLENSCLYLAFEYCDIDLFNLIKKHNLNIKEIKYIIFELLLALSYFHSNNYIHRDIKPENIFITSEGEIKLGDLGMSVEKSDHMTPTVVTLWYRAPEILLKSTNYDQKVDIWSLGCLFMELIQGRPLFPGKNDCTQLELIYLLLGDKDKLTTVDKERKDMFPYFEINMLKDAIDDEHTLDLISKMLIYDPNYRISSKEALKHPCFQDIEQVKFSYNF
Chain of Protein kinase 7 (PK7), Plasmodium falciparum 3D7 (PF3D7_0213400) (Q7YTF7 1-343): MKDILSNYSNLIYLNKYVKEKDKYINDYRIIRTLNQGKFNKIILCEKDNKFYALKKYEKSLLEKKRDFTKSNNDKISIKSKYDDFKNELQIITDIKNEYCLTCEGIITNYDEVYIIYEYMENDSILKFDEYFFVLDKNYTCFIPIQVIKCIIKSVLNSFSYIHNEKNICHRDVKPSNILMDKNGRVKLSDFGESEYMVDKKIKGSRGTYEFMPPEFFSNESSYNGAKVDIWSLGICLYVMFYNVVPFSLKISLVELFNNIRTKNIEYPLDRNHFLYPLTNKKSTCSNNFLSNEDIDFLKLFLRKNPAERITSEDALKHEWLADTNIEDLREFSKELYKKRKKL
Chain of L-lactate dehydrogenase (Plasmodium falciparum (isolate CDC / Honduras)) (Q27743 whole entry, looked up): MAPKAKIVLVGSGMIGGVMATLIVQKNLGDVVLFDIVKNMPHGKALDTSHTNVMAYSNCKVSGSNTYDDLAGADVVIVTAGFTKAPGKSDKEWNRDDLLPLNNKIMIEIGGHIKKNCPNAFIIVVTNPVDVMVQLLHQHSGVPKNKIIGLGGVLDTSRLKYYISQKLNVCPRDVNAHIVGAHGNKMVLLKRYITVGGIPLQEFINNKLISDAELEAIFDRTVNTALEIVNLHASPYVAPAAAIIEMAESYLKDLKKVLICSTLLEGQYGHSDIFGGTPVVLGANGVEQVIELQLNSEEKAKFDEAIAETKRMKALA

Row | SMILES | growth inhibition [1] | inhibition [2] | inhibition [3] [%] | growth inhibition [4] | outcome [5] | outcome [6] | outcome [7] | outcome [8]
1 | Cc1[nH]c(C)c(-c2ccc(Oc3ccc(F)cc3)cc2)c(=O)c1Cl | 98% (active) | 14% | 4 | 99% (active) | inactive | inactive | inactive | inactive
2 | C=CCN1CCC(N(Cc2cccc(Oc3ccccc3)c2)C(=O)C(c2ccccc2)c2ccccc2)CC1 | 79% (active) | 7% | -5 | 87% (active) | inactive | inactive | inactive | inactive
3 | Fc1ccc(-c2cncc(-c3ccc(F)cc3)n2)cc1 | 94% (active) | 7% | 2 | 99% (active) | inactive | inactive | inactive | inactive
4 | CC1(C)N=C(N)N=C(N)N1OCc1ccc2ccccc2c1CON1C(N)=NC(N)=NC1(C)C | 12% | 8% | 1 | 96% (active) | inactive | inactive | inactive | inactive
5 | COc1cc(C)nc2ccc(NC(=O)Nc3ccc([N+](=O)[O-])cc3C)cc12 | 52% (active) | 10% | -5 | 90% (active) | inactive | inactive | inactive | inactive
6 | Cc1cccc2[nH]c(-c3ccc(-c4cccc(CNCCCNS(C)(=O)=O)c4)cc3)nc12 | 5% | 5% | 2 | 99% (active) | inactive | inactive | inactive | inactive
7 | COc1ccc(CCON2C(N)=NC(N)=NC2(C)C)cc1OC | 93% (active) | 64% (active) | 2 | 96% (active) | inactive | inactive | inactive | inactive
8 | Cc1nc(-c2nc(N3CCC(C(N)=O)CC3)ncc2-c2ccsc2)sc1C | 33% | -8% | -11 | 93% (active) | inactive | inactive | inactive | inactive
9 | O=C(Nc1ccc(-c2nc3ccccc3[nH]2)cc1)C1CCCN(CC2CC2)C1 (stereo not given) | 8% | 6% | 0 | 89% (active) | inactive | inactive | inactive | inactive
10 | CC1(C)N=C(N)N=C(N)N1OCCCc1c(Cl)cccc1Cl | 97% (active) | 71% (active) | 3 | 95% (active) | inactive | inactive | inactive | inactive
11 | COc1ccc(/C=C/C(=O)NCCCCCN2CCC(c3c[nH]c4ccccc34)CC2)cc1O | 1% | 9% | -5 | 91% (active) | inactive | inactive | inactive | inactive
12 | Clc1ccc(-c2ncc(-c3ccncc3)[nH]2)cc1Cl | 63% (active) | 1% | -5 | 96% (active) | inactive | inactive | inactive | inactive
13 | O=C(Nc1ccc(S(=O)(=O)N2CCCCC2)cc1)c1cc(-c2ccccc2O)n[nH]1 | 81% (active) | 13% | -2 | 94% (active) | inactive | inactive | inactive | inactive
14 | CCc1[nH]nc(C(=O)Nc2cccc(N3CCCC3)c2)c1C | 52% (active) | 15% | 1 | 81% (active) | inactive | inactive | inactive | inactive
15 | CCCCCc1cc(O)c2c(c1)OC(C)(C)C=C2C1=CCN(Cc2ccsc2)CC1 | 48% | 20% | -1 | 98% (active) | inactive | inactive | inactive | inactive
16 | O=C(Nc1cccc(-c2ccc(CN3CCCC3)cc2)c1)c1cccc(F)c1 | 17% | 20% | -6 | 99% (active) | inactive | inactive | inactive | inactive
17 | CN1CCC(NCc2cccc(-c3cnc(NCc4ccccc4)nc3)c2)CC1 | 67% (active) | 12% | 4 | 102% (active) | inactive | inactive | inactive | inactive
18 | Nc1c(C(=O)NCCCCN2CCN(c3nsc4ccccc34)CC2)sc2ccccc12 | -6% | 26% | -5 | 86% (active) | inactive | inactive | inactive | inactive
19 | COc1ccc2nccc([C@@H](O)CN3CCC(NC(=O)c4ccc5cc[nH]c5c4)CC3)c2c1 | 23% | 21% | -6 | 91% (active) | inactive | inactive | inactive | inactive
20 | Cc1cccc(C)c1N1CCN(C2CCC(NC(=O)c3cc4ccccc4[nH]3)CC2)CC1 (stereo not given) | 64% (active) | 31% | -7 | 101% (active) | inactive | inactive | inactive | inactive

Row | SMILES | growth inhibition [1] | inhibition [2] | inhibition [3] [%] | growth inhibition [4] | outcome [5] | outcome [6] | outcome [7] | outcome [8]
21 | c1cc(-c2cc3ccc(C4=NCCN4)cc3[nH]2)ccc1C1=NCCN1 | 99% (active) | 15% | -1 | 97% (active) | inactive | inactive | inactive | inactive
22 | COc1ccc(NC(=O)N2CCc3ccc(OCCN(C(C)C)C(C)C)cc32)cc1C(F)(F)F | 6% | -1% | -2 | 90% (active) | inactive | inactive | inactive | inactive
23 | O=C(CSc1nccn1C1CCCC1)Nc1cc(C(F)(F)F)ccc1Cl | 94% (active) | -4% | -2 | 96% (active) | inactive | inactive | inactive | inactive
24 | O=C(Nc1ccc(Cl)cc1)N[C@H]1CCN(Cc2ccc(OCCCN3CCCCC3)cc2)C1 | -1% | 29% | -2 | 103% (active) | inactive | inactive | inactive | inactive
25 | Cc1[nH]c(C)c(-c2ccc(Oc3ccc(Cl)cc3)cc2)c(=O)c1Br | 96% (active) | 12% | -4 | 97% (active) | inactive | inactive | inactive | inactive
26 | Cc1[nH]c(C)c(-c2ccc(-c3ccccc3F)nc2)c(=O)c1Br | 97% (active) | 2% | -3 | 97% (active) | inactive | inactive | inactive | inactive
27 | FC(F)(F)COc1c(CCNCCCCNCCc2ccc3ccccc3c2OCC(F)(F)F)ccc2ccccc12 | 97% (active) | 99% (active) | -3 | 101% (active) | inactive | inactive | inactive | inactive
28 | O=c1cc(NCCC(CNCc2ccoc2)NCc2cc(Br)cc(Br)c2)[nH]c2ccccc12 (stereo not given) | 28% | -6% | -1 | 92% (active) | inactive | inactive | inactive | inactive
29 | NC(N)=NN=CC(=O)Nc1cccc(C(F)(F)F)c1 | 25% | 21% | 1 | 99% (active) | inactive | inactive | inactive | inactive
30 | CC(C)Cc1cn(-c2nc(C(=N)N)cs2)c2cc(Cl)ccc12 | 98% (active) | 98% (active) | -1 | 100% (active) | inactive | inactive | inactive | inactive
31 | Cc1ccc(Nc2nc(C)cc(Nc3cccc(C#N)c3)n2)cc1 | 96% (active) | 14% | 4 | 101% (active) | inactive | inactive | inactive | inactive
32 | CN(C)CCOc1cc(NC(=O)Nc2ccc3c(c2)CCCC3=O)ccc1I | 31% | 29% | -5 | 94% (active) | inactive | inactive | inactive | inactive
33 | CN(C)CCOc1cc(NC(=O)Nc2ccc(-c3ccncc3)c3ccccc23)ccc1I | 46% | 35% | -3 | 97% (active) | inactive | inactive | inactive | inactive
34 | c1cc(-c2ccc(CNCCc3ccncc3)cc2)cc(-c2nc3ccccc3[nH]2)c1 | 99% (active) | 41% | -8 | 101% (active) | inactive | inactive | inactive | inactive
35 | NC(N)=NC(=O)Nc1cc(Br)c(Br)c(Br)c1 | 89% (active) | 0% | 1 | 101% (active) | inactive | inactive | inactive | inactive
36 | O=C(c1cc(C(=O)Nc2ccccc2)c(=O)n(-c2ccccc2)c1)c1cc(Cl)ccc1O | 95% (active) | 9% | -1 | 100% (active) | inactive | inactive | inactive | inactive
37 | CN(CCCCCN1CCC(NC(=O)Nc2ccc(C(F)(F)F)cc2)C1)C(=O)/C=C/c1ccc(Cl)c(Cl)c1 (stereo not given) | 11% | 28% | -3 | 101% (active) | inactive | inactive | inactive | inactive
38 | COc1ccc2nccc([C@@H](O)CN3CCC(NC(=O)/C=C/c4ccnc5ccccc45)CC3)c2c1 | 12% | 19% | -1 | 91% (active) | inactive | inactive | inactive | inactive
39 | Cn1nc2ccc3ccccc3c2nc1=N | 85% (active) | 100% (active) | -4 | 91% (active) | inactive | inactive | inactive | inactive
40 | CC(=O)COc1c(C2CCN(CCCCNC(=O)c3ccc(-c4ccc(C(F)(F)F)cc4)cc3)CC2)ccc2c1CCCC2 | 53% (active) | 100% (active) | -7 | 99% (active) | inactive | inactive | inactive | inactive
